Unmarked numbers belong to inactive results. Results filed as inconclusive are left out. A call without a number means that no potency is given here. Activity calls are given as the source filed them. Unless noted, the call rests on the fitted dose curve; in most records, active means well fitted curve in the direction sought with a large enough effect in the repeat runs; inconclusive means weak or mixed curves; inactive means no such curve, though single readings can be large; an effect the other way counts as inactive or inconclusive.
Tests used:
[1] = qHTS assay to identify small molecule agonists of the estrogen receptor alpha (ER-alpha) signaling pathway in the presence of an antagonist - cell viability counter screen (AID 1259386);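 further: cells exposed to compounds for 22 h at 37 °C before the viability read; nearly all actives have a fitted effect of over 30% in size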; further: potency means the concentration at half of the fitted maximal effect
Method in brief: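 ICI-182,780 at 10.0nM final accompanies the compound titration (15 concentrations, 22hr, 37C) on VM7Luc4E2 cells. The CellTiter-Fluor fluorescence readout runs in the same wells as the luciferase assay.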

[2] = molecular target: Progesterone receptor (Homo sapiens) (UniProt P06401); experiment: qHTS assay to identify small molecule agonists of the progesterone receptor (PR) signaling pathway (AID 1346784; calls by dose curve; further: nearly all actives have a fitted effect of over 30% in size; further: potency means the concentration at half of the fitted maximal effect)
Progesterone receptor (Homo sapiens), sequence (P06401 whole entry, looked up): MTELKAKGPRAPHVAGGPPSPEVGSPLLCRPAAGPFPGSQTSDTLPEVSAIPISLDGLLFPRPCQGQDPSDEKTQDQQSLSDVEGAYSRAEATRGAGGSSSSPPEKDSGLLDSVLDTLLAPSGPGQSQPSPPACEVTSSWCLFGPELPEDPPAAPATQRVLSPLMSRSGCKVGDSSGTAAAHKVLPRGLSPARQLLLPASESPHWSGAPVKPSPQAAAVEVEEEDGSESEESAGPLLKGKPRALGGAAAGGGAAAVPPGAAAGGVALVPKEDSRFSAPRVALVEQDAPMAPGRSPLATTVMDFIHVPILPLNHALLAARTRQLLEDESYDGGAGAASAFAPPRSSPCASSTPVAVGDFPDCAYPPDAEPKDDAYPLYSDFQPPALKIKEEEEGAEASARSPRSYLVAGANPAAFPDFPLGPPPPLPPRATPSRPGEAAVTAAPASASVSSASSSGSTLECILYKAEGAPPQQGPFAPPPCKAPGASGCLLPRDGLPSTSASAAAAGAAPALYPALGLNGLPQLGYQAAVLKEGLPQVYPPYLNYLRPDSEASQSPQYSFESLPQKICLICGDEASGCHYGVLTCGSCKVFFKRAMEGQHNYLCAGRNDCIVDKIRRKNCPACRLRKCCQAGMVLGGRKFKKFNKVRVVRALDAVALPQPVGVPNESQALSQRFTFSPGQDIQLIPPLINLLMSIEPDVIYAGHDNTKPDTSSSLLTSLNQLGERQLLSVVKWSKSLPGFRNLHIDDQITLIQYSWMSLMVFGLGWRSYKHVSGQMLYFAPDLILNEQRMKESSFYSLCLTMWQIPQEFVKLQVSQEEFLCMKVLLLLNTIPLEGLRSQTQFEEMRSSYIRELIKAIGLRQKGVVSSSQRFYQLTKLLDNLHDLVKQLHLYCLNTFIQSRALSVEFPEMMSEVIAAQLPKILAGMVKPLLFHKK
Method in brief: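 Cells (PR-UAS-bla HEK 293T, GripTite) were plated in assay medium containing 2% charcoal-stripped FBS and incubated 6 hr. Test compounds in DMSO were added for 16 hr at 37C. FRET substrate was then loaded for 2 hr at room temperature before fluorescence reading.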

[3] = qHTS assay to identify small molecule antagonists of the progesterone receptor (PR) signaling pathway - cell viability counter screen (AID 1346798); further: series mostly up to about 92 µM; nearly all actives have a fitted effect of over 50% in size
Method in brief: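 Counter screen for cytotoxicity: viability of PR-UAS-bla HEK293T cells was measured with CellTiter-Glo luminescence following 16 hr compound exposure in the presence of R5020.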

[4] = qHTS assay to identify small molecule agonists of the progesterone receptor (PR) signaling pathway - cell viability counter screen (AID 1346799; calls by dose curve; further: nearly all actives have a fitted effect of over 45% in size)
Method in brief: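 Cells (PR-UAS-bla HEK293T) are plated at 3,000/well in 2% charcoal-stripped FBS medium, rested 6 hr, dosed and incubated 16 hr at 37C. CellTiter-Glo is then added and luminescence measured after 30 min at room temperature.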

[5] = qHTS assay to identify small molecule antagonists of the TGF-beta/Smad signaling pathway - cell viability counter screen (AID 1346824); further: nearly all actives have a fitted effect of over 50% in size
Method in brief: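 SBE-bla HEK 293T cells were plated overnight at 37 C, then given compounds in DMSO plus TGF-beta1 (added as 0.25 ng/mL solution) for 5 hr. After the bla read, CellTiter-Glo was added to the same wells and luminescence read after 30 min at room temperature.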

[6] = qHTS assay to identify small molecule agonists of the TGF-beta/Smad signaling pathway - cell viability counter screen (AID 1346829); further: top concentration of the series differs between compounds; nearly all actives have a fitted effect of over 45% in size
Method in brief: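 Same-well cytotoxicity: CellTiter-Glo added after the 2 hr room-temperature beta-lactamase substrate step, luminescence measured 30 min later; cells had 5 hr of compound at 37 C.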

[7] = qHTS assay to identify small molecule agonists of the TGF-beta/Smad signaling pathway (AID 1346859; active means well fitted activation curve with a large enough effect in the signal ratio in the repeat runs, not every such curve was filed as active; the % refers to the signal ratio; further: series mostly up to about 77 µM)
Method in brief: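 Reporter line: HEK 293T with stably integrated SBE-controlled beta-lactamase. Compound exposure lasts 5 hr at 37 C and 5% CO2; substrate loading follows for 2 hr at room temperature, with emission read at 460 and 530 nm.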

[8] = molecular target: Progesterone receptor (Homo sapiens) (UniProt P06401); experiment: qHTS assay to identify small molecule antagonists of the progesterone receptor (PR) signaling pathway (AID 1346795; active means well fitted inhibition curve with a large enough effect in the signal ratio in the repeat runs, not every such curve was filed as active; the % refers to the signal ratio; further: potency means the concentration at half of the fitted maximal effect)
Method in brief: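 Antagonist mode: compounds tested against 1 nM (final) promegestone stimulation in HEK293T cells expressing PR-UAS-bla reporter, 16 hr at 37C, 5% CO2; beta-lactamase activity detected via B/G FRET substrate after 2 hr at room temperature.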

[9] = molecular target: Thyrotropin-releasing hormone receptor (Homo sapiens) (UniProt P34981); experiment: qHTS assay to identify small molecule antagonists of the thyrotropin-releasing hormone receptor (TRHR) signaling pathway (AID 1346877; active means well fitted inhibition curve with a large enough effect in the repeat runs, not every such curve was filed as active; further: series mostly up to about 51 µM)
Thyrotropin-releasing hormone receptor (Homo sapiens), sequence (P34981 whole entry, looked up): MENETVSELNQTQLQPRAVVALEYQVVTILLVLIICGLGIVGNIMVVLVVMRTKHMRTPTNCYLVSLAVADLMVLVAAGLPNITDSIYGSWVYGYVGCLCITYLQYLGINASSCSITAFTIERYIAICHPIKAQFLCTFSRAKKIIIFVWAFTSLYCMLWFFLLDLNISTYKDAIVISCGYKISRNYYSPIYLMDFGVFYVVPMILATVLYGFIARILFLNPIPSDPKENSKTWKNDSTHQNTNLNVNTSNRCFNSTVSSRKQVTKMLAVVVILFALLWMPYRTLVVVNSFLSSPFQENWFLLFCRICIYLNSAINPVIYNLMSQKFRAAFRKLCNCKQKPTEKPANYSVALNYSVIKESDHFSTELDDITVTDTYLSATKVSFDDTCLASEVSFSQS
Method in brief: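 Screening used HEK293 cells engineered with TRHR, with a brief 5 min room-temperature compound exposure preceding addition of TRH to 1 nM. The read-out was kinetic calcium-dye fluorescence, concentration-response from 15 doses in triplicate.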

Row | Structure (SMILES) | Potency [1] | Potency [2] | Potency [3] | Potency [4] | Potency [5] | Potency [6] | Potency [7] | Potency [8] | outcome [9]
1 | CC(=O)c1ccc([N+](=O)[O-])cc1 | inactive | inactive | inactive | inactive | inactive | inactive | inactive | – | –
2 | CC=C(Cl)Cl | inactive | inactive | inactive | inactive | inactive | – | inactive | inactive | inactive
3 | CC(=O)Nc1cc(S(=O)(=O)O)cc2cc(S(=O)(=O)O)c(N=Nc3ccccc3)c(O)c12 | 17.2 µM (active) | – | inactive | inactive | inactive | inactive | inactive | inactive | inactive
4 | O=C(O)CCCCCCCCCCCBr | inactive | inactive | inactive | – | inactive | inactive | – | inactive | inactive
5 | CC(=O)OCC(=O)NCCCOc1cccc(CN2CCCCC2)c1 | inactive | inactive | – | inactive | inactive | inactive | – | inactive | –
6 | CC[C@]1(O)C[C@H]2CN(CCc3c([nH]c4ccccc34)[C@@](C(=O)OC)(c3cc4c(cc3OC)N(C=O)[C@H]3[C@@](O)(C(=O)OC)[C@H](OC(C)=O)[C@]5(CC)C=CCN6CC[C@]43[C@@H]65)C2)C1 | inactive | inactive | – | – | inactive | inactive | inactive | – | –
7 | C=CCc1ccccc1OCC(O)CNC(C)C (centres undefined) | inactive | inactive | inactive | – | inactive | inactive | inactive | inactive | inactive
8 | CC(=O)[C@H]1[C@H](C#N)C[C@H]2[C@@H]3CC=C4C[C@@H](O)CC[C@]4(C)[C@H]3CC[C@@]21C | inactive | inactive | inactive | inactive | inactive | – | – | – | inactive
9 | CCC1CO1 (centres undefined) | inactive | – | inactive | inactive | inactive | inactive | inactive | inactive | –
10 | CN(C)CCC=C1c2ccccc2C=Cc2ccccc21 | inactive | inactive | – | – | inactive | – | inactive | – | inactive
11 | COc1ccccc1Oc1c(NS(=O)(=O)c2ccc(C(C)(C)C)cc2)nc(-c2ncccn2)nc1OCCO | inactive | inactive | inactive | inactive | inactive | inactive | inactive | – | –
12 | CCCCN(CCCC)C(C(N)=O)c1ccc(OC)cc1 (centres undefined) | inactive | inactive | inactive | – | inactive | inactive | – | inactive | –
13 | O=C1Cc2ccccc2N1c1c(Cl)cccc1Cl | inactive | inactive | – | – | inactive | inactive | inactive | – | –
14 | O=C(OCC(O)CO)c1ccccc1Nc1ccnc2cc(Cl)ccc12 (centres undefined) | inactive | inactive | – | – | inactive | inactive | inactive | 21.1 µM (active) | inactive
15 | Cc1ccc(Cl)c(Nc2ccccc2C(=O)O)c1Cl | inactive | inactive | – | inactive | inactive | inactive | – | – | inactive
16 | O=C1CCCCCCCCCCOCCCCO1 | inactive | – | inactive | inactive | inactive | – | – | inactive | –
17 | Brc1cc2ccccc2c2ccccc12 | inactive | inactive | inactive | – | inactive | inactive | inactive | – | inactive
18 | CC(C)=CC(=O)C=C(C)C | inactive | inactive | – | inactive | inactive | inactive | inactive | inactive | –
19 | C/C=C/C=C/C=O | inactive | inactive | inactive | inactive | inactive | inactive | – | – | inactive
20 | CN1C(=O)OC(C)(C)C1=O | inactive | inactive | inactive | inactive | inactive | – | inactive | inactive | inactive
21 | CCC(C)(C)OC | inactive | inactive | inactive | – | inactive | inactive | inactive | inactive | inactive
22 | O=C(O)CCC(=O)C(=O)O | inactive | inactive | inactive | – | inactive | inactive | inactive | inactive | –
23 | CO[C@]1(NC(=O)CSC(F)F)C(=O)N2C(C(=O)O)=C(CSc3nnnn3CCO)CO[C@H]21 | inactive | inactive | inactive | inactive | inactive | inactive | inactive | – | –
24 | O=[N+]([O-])c1ccc(Nc2ccc(Nc3ccccc3)c(S(=O)(=O)O)c2)c([N+](=O)[O-])c1 | 54.5 µM (active) | – | inactive | inactive | inactive | inactive | inactive | inactive | –
25 | O=Cc1c2ccccc2c(Cl)c2ccccc12 | inactive | inactive | inactive | inactive | inactive | inactive | inactive | – | –
26 | Cc1cccc(N(C)C(=S)Oc2ccc3c(c2)CCC3)c1 | inactive | inactive | – | inactive | inactive | inactive | inactive | 11.9 µM (active) | –
27 | COc1ncnc(NS(=O)(=O)c2ccc(N)cc2)c1OC | inactive | inactive | inactive | – | inactive | inactive | inactive | inactive | inactive
28 | Cc1ccc(CO)cc1 | inactive | 17.4 µM (active) | inactive | – | inactive | – | inactive | – | inactive
